Records with an inconclusive call do not appear. Calls of active or inactive are those of the source. Rule for the calls, unless noted: active = hit-call score of the fitted dose curve at least 0.9, where 1 is the maximum; inactive = score below 0.9.

The AC50 is the midpoint of the concentration-response curve, whichever way the signal moves.

Assay [1] concerns the target Myc proto-oncogene protein (Homo sapiens) (UniProt P01106). The assay is described as follows: ATG_Myc_CIS: Attagene CIS-FACTORIAL HepG2 Assay for human Myelocytomatosis (Myc) Proto-Oncogene Transcription Factor (AID 2282990). The note with it: HepG2, Attagene cis-reporter transcription factor activity; actives raise or lower the signal. Summed up: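 Transiently transfected HepG2 cells bearing cis-promoter reporter units for endogenous transcription factors; 24 h exposure. Reporter mRNA measured by RT-PCR, 6-FAM primer extension, HpaI cut and capillary electrophoresis; bidirectional fit relative to DMSO.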

Assay [2] can be described thus: ATG_NRF2_ARE_CIS: Attagene CIS-FACTORIAL HepG2 Assay for human Nuclear Factor Erythroid 2 Related Factor 2 (NFR2) response to Antioxidant Response Elements (ARE) (AID 2282992).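 For AC50: reporter mRNA level measured by RT-PCR and capillary electrophoresis fluorescence.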 The note with it: HepG2 Attagene ARE/NRF2 reporter, transcription factor activity; actives raise or lower the signal. An outline of the steps: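 HepG2 cells transiently transfected with multiplexed cis-regulated reporter transcription units measure endogenous transcription factor activity. Reporter mRNA at 24 h is quantified by RT-PCR, fluorescent labelling and capillary electrophoresis, with bidirectional fitting relative to DMSO.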

Assay [3] can be described thus: ATG_Oct_MLP_CIS: Attagene CIS-FACTORIAL HepG2 Assay for human Octamer-Binding Transcription Factor (Oct) (AID 2282993). To be noted: HepG2 Attagene cis-factorial Oct reporter, mRNA; actives raise or lower the signal. An outline of the steps: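 HepG2, transient MRTU transfection, cis promoter elements; 24 h dosing; RT-PCR/CE fluorescence read-out of reporter mRNA; fit both directions vs DMSO.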

Assay [4] addresses Cellular tumor antigen p53 (Homo sapiens) (UniProt P04637). As to the kind of experiment: ATG_p53_CIS: Attagene CIS-FACTORIAL HepG2 Assay for human p53 Transcription Factor (AID 2282994). To be noted: HepG2 p53 cis-element reporter, Attagene mRNA; actives raise or lower the signal. Summed up: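 HepG2 cells transiently transfected with multiplexed cis-regulated reporter transcription units read endogenous TF activity. After 24 h compound exposure, reporter mRNA was quantified by RT-PCR, fluorescent labelling, HpaI digestion and capillary electrophoresis; bidirectional fits versus DMSO baseline.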

The nature of assay [5]: BSK_3C_TissueFactor: BioMAP Diversity Plus: 3C Assay for Tissue Factor Biomarker Activity (AID 2282997). To be noted: BioMAP 3C HUVEC, tissue factor biomarker readout; actives raise or lower the signal. An outline of the steps: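 Values derive from bidirectional curve fitting against DMSO of Tissue Factor ELISA signals, taken 24 h after dosing primary human umbilical vein endothelial cells.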

Assay [6] is described as follows: BSK_3C_uPAR: BioMAP Diversity Plus: 3C Assay for Urokinase-type plasminogen activator receptor (uPAR) Biomarker Activity (AID 2282998). The note with it: BioMAP 3C HUVEC, uPAR biomarker ELISA; actives raise or lower the signal. Summed up: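 A multiplexed primary-cell system built on human umbilical vein endothelium was used, with chemical present for 24 h before reading. Cell-surface uPAR was detected by ELISA; signal change in either direction counted against DMSO.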
On the technique in general: An ELISA detects its analyte on a solid surface through an enzyme-linked reagent.

Assay [7] in a line: BSK_4H_Eotaxin3: BioMAP Diversity Plus: 4H Assay for Eotaxin 3 Biomarker Activity (AID 2283000).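 For outcome: CCL26 protein level quantified by ELISA in parallel with SRB cytotoxicity check.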 To be noted: primary human endothelial cells (HUVEC); actives raise or lower the signal. An outline of the steps: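 Endothelial primary cells (human umbilical vein) exposed to compound for 24 h. ELISA detection of Eotaxin-3.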
Read-out in assay [8]: Intercellular Adhesion Molecule 1 (ICAM1), ICAM1 (gene 3383)
The assay is described as follows: BSK_3C_ICAM1: BioMAP Diversity Plus: 3C Assay for Intercellular Adhesion Molecule 1 (ICAM1) Biomarker Activity (AID 2283003). To be noted: primary human endothelial cells (HUVEC); actives raise or lower the signal. Summed up: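 Human vascular endothelial primary cells, 3C conditions, 24 h treatment. ICAM-1 by ELISA.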

A short description of assay [9]: BSK_3C_Proliferation: Cell Proliferation Assessment in the BioMAP Diversity Plus: 3C Assay (AID 2283006).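 For AC50: potency may reflect either rise or fall in cell number versus DMSO.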 The note with it: primary human endothelial cells (HUVEC). An outline of the steps:
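Proliferation of human vascular endothelial primary cells after 48 h dosing, quantified as SRB-stained protein at 560 nm relative to DMSO.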

The target of assay [10] is Nuclear receptor subfamily 1 group I member 2 (Homo sapiens) (UniProt O75469). The assay is described as follows: ATG_PXR_TRANS: Attagene TRANS-FACTORIAL HepG2 Assay for human Pregnane X Receptor (PXR) (AID 2283008; active = hit-call score of the fitted dose curve at least 0.9, where 1 is the maximum). Summed up:
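HepG2 cells transiently transfected with multiple reporter units, here a PXR-GAL4 chimera driving a GAL4-UAS reporter; 24 h compound exposure. Reporter mRNA measured by RT-PCR, FAM labelling and capillary electrophoresis; gain of signal fitted against DMSO baseline.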

Assay [11] addresses human Retinoic Acid Receptor gamma (RARg), RARG (gene 5916) (UniProt P13631). The assay is described as follows: ATG_RARg_TRANS: Attagene TRANS-FACTORIAL HepG2 Assay for human Retinoic Acid Receptor gamma (RARg) (AID 2283009; active = hit-call score of the fitted dose curve at least 0.9, where 1 is the maximum). Summed up:
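HepG2, RARg-GAL4 TRANS system, 24 h exposure; reporter mRNA by RT-PCR + CE fluorescence; increase over DMSO.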

Assay [12] in a line: ATG_NF_kB_CIS: Attagene CIS-FACTORIAL HepG2 Assay for human Nuclear Factor Kappa B (NF-kB) (AID 2282991). To be noted: HepG2 Attagene cis-factorial NF-kB reporter mRNA; actives raise or lower the signal. Summed up: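 DMSO served as negative control and baseline for bidirectional curve fitting. Transiently transfected HepG2 cells were dosed for 24 h, then reporter transcripts were measured by RT-PCR with capillary electrophoresis detection.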

In assay [13] the target is human Peroxisome Proliferator-activated Receptor delta (PPARd), PPARD (gene 5467) (UniProt Q03181). The assay is described as follows: ATG_PPARd_TRANS: Attagene TRANS-FACTORIAL HepG2 Assay for human Peroxisome Proliferator-activated Receptor delta (PPARd) (AID 2283002; active = hit-call score of the fitted dose curve at least 0.9, where 1 is the maximum). Summed up: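 HepG2 cells transiently transfected with GAL4-UAS multiplexed reporter units driven by exogenous chimeric NR-GAL4 proteins; 24 h compound exposure. Reporter mRNA measured by RT-PCR, 6-FAM primer extension, HpaI digestion and capillary electrophoresis; gain of signal fitted relative to DMSO.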
Chain of human Peroxisome Proliferator-activated Receptor delta (PPARd), PPARD (gene 5467) (Q03181 whole entry, looked up, the tested form may be a part): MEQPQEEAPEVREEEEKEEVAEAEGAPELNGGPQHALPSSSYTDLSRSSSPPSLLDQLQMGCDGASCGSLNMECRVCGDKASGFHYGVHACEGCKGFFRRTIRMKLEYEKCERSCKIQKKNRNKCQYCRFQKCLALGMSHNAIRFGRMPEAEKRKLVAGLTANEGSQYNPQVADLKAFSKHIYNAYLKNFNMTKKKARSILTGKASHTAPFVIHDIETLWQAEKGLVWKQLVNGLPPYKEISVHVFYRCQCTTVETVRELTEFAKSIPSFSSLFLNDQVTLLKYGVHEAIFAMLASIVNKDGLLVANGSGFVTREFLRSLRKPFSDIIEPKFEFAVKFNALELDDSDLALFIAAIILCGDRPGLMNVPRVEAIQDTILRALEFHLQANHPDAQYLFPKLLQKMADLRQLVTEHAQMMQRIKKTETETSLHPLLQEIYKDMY

Assay [14] has as its target human Retinoic Acid Receptor beta (RARb), RARB (gene 5915) (UniProt P10826). The assay is described as follows: ATG_RARb_TRANS: Attagene TRANS-FACTORIAL HepG2 Assay for human Retinoic Acid Receptor beta (AID 2283004; active = hit-call score of the fitted dose curve at least 0.9, where 1 is the maximum). An outline of the steps:
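HepG2, transient MRTU transfection, NR–Gal4 chimera, 24 h treatment; RT-PCR plus CE fluorescence detection of reporter mRNA; gain of signal vs DMSO.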

For assay [15], the target named is human RAR-related Orphan Receptor gamma (RORg), RORC (gene 6097) (UniProt P51449). As to the kind of experiment: ATG_RORg_TRANS: Attagene TRANS-FACTORIAL HepG2 Assay for human RAR-related Orphan Receptor gamma (RORg) (AID 2283011; active = hit-call score of the fitted dose curve at least 0.9, where 1 is the maximum). An outline of the steps:
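Activity is scored as increase in GAL4-UAS reporter mRNA over DMSO, detected by fluorescent RT-PCR and capillary electrophoresis in HepG2 cells transiently expressing a RORg-Gal4 chimera, 24 h after dosing.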

The target of assay [16] is Retinoic acid receptor alpha (Homo sapiens) (UniProt P10276). As to the kind of experiment: ATG_RARa_TRANS: Attagene TRANS-FACTORIAL HepG2 Assay for human Retinoic Acid Receptor alpha (RARa) (AID 2283005; active = hit-call score of the fitted dose curve at least 0.9, where 1 is the maximum). An outline of the steps:
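HepG2 transiently transfected with multiplex GAL4-UAS reporter units including a human RARa–GAL4 chimera; 24 h compound exposure. Reporter mRNA quantified by RT-PCR, 6-FAM labeling and capillary electrophoresis; gain of signal versus DMSO.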

The target in assay [17] is Peroxisome proliferator-activated receptor gamma (Homo sapiens) (UniProt P37231). As to the kind of experiment: ATG_PPARg_TRANS: Attagene TRANS-FACTORIAL HepG2 Assay for human Peroxisome Proliferator-activated Receptor-gamma (PPARg) (AID 2283007; active = hit-call score of the fitted dose curve at least 0.9, where 1 is the maximum). Summed up:
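Chimeric NR-Gal4 transactivation is measured in transiently transfected HepG2 cells by reporter mRNA induction at 24 h. Detection uses RT-PCR with fluorescent labelling and capillary electrophoresis; DMSO defines baseline.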

Assay [18] in a line: BSK_3C_VCAM1: BioMAP Diversity Plus: 3C Assay for Vascular cell adhesion molecule 1 (VCAM1) Biomarker Activity (AID 2282999). The note with it: BioMAP 3C HUVEC, VCAM1 ELISA, cytokine-stimulated; actives raise or lower the signal. An outline of the steps:
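Human umbilical vein endothelial cells (3C system), biomarker read by ELISA 24 h after dosing; bidirectional fit against DMSO baseline. Cytotoxicity tracked by SRB total-protein staining in parallel cultures at biomarker time.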

Assay [19] has as its target human RAR-related Orphan Receptor beta (RORb), RORB (gene 6096) (UniProt Q92753). As to the kind of experiment: ATG_RORb_TRANS: Attagene TRANS-FACTORIAL HepG2 Assay for human RAR-related Orphan Receptor beta (RORb) (AID 2283010; active = hit-call score of the fitted dose curve at least 0.9, where 1 is the maximum). An outline of the steps: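 In this TRANS-format test, human HepG2 cells express chimeric NR-Gal4 fusion proteins driving GAL4-UAS reporters. After 24 h dosing, reporter transcripts are measured by fluorescent RT-PCR/capillary electrophoresis, with DMSO as negative control.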

Assay [20] deals with human Peroxisome Proliferator-activated Receptor alpha (PPARa), PPARA (gene 5465) (UniProt Q07869). As to the kind of experiment: ATG_PPARa_TRANS: Attagene TRANS-FACTORIAL HepG2 Assay for human Peroxisome Proliferator-activated Receptor alpha (PPARa) (AID 2283001; active = hit-call score of the fitted dose curve at least 0.9, where 1 is the maximum). Summed up: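 Measures transcriptional activity of an exogenous chimeric PPARa-Gal4 protein in transiently transfected HepG2 cells after 24 h dosing. Reporter mRNA quantified via RT-PCR and capillary electrophoresis; DMSO served as negative control.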

Chain of human RAR-related Orphan Receptor gamma (RORg), RORC (gene 6097) (P51449 whole entry, looked up, the tested form may be a part): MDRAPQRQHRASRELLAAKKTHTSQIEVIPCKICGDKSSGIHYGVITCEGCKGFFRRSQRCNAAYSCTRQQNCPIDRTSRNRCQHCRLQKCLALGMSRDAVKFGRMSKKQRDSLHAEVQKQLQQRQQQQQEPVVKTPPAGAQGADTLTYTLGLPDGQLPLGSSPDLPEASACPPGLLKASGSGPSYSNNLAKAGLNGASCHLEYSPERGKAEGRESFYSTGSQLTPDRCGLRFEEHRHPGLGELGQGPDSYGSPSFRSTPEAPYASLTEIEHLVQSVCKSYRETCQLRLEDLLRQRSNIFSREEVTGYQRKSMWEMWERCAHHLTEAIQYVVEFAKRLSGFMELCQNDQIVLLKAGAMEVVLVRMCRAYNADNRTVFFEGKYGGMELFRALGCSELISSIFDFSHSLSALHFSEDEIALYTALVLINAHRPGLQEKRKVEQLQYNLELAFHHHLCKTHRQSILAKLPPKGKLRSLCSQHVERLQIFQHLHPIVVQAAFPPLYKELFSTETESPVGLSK
Chain of Nuclear receptor subfamily 1 group I member 2 (Homo sapiens) (O75469 whole entry, looked up, the tested form may be a part): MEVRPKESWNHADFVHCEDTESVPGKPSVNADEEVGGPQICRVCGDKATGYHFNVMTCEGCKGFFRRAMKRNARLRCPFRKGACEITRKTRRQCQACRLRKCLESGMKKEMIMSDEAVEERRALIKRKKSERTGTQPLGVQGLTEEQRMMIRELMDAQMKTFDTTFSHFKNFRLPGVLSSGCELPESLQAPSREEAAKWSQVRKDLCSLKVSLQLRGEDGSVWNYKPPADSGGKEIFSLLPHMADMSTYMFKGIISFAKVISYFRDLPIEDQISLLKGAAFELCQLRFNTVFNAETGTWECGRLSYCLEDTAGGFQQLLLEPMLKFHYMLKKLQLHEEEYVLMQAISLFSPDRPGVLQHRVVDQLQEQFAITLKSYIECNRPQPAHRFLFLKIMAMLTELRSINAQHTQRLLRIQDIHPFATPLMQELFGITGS
Chain of human Retinoic Acid Receptor beta (RARb), RARB (gene 5915) (P10826 whole entry, looked up, the tested form may be a part): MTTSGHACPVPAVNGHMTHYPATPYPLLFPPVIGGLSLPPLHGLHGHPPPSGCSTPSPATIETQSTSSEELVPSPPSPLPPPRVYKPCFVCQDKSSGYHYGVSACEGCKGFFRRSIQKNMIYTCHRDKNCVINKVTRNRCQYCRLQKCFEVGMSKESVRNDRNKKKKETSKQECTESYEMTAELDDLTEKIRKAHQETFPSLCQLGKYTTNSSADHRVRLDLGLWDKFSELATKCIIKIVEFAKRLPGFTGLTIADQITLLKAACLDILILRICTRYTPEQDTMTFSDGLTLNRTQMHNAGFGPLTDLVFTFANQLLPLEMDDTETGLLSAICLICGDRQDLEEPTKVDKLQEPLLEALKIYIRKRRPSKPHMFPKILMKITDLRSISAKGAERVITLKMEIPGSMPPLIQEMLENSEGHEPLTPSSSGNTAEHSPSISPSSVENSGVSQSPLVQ
Chain of Myc proto-oncogene protein (Homo sapiens) (P01106 whole entry, looked up): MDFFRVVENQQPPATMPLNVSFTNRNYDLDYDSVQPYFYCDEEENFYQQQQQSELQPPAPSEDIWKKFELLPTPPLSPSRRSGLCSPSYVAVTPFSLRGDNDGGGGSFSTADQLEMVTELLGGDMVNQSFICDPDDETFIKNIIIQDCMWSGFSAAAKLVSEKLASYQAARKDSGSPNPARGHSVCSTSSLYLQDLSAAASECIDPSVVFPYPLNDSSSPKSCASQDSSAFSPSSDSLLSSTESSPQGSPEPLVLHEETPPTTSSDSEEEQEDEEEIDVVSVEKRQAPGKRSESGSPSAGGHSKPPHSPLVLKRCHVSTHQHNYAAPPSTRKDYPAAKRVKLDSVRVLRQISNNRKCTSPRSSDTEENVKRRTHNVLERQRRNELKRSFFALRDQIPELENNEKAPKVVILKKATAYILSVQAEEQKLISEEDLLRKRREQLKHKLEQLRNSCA
Chain of Cellular tumor antigen p53 (Homo sapiens) (P04637 whole entry, looked up): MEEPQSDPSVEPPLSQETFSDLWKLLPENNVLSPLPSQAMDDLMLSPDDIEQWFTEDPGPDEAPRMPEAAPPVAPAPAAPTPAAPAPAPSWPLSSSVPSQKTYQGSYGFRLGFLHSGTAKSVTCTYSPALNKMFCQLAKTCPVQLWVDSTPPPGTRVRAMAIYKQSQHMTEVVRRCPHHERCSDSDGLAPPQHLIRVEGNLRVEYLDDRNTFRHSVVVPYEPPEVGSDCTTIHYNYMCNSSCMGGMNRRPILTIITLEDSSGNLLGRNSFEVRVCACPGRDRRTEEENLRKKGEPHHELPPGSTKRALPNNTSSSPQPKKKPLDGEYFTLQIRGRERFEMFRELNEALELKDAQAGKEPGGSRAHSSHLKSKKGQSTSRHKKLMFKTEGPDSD
Chain of human Retinoic Acid Receptor gamma (RARg), RARG (gene 5916) (P13631 whole entry, looked up, the tested form may be a part): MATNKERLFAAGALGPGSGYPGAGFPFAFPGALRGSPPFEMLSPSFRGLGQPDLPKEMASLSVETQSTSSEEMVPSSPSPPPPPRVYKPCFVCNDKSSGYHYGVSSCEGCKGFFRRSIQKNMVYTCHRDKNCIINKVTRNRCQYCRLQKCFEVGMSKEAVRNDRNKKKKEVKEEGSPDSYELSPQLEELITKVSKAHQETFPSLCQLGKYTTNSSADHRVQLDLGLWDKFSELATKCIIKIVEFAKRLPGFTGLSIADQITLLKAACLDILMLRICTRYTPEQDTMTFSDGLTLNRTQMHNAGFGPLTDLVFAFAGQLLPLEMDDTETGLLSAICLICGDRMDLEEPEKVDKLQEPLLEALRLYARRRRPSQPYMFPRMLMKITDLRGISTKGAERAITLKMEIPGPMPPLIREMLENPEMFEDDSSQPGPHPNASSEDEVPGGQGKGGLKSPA
Chain of Retinoic acid receptor alpha (Homo sapiens) (P10276 whole entry, looked up, the tested form may be a part): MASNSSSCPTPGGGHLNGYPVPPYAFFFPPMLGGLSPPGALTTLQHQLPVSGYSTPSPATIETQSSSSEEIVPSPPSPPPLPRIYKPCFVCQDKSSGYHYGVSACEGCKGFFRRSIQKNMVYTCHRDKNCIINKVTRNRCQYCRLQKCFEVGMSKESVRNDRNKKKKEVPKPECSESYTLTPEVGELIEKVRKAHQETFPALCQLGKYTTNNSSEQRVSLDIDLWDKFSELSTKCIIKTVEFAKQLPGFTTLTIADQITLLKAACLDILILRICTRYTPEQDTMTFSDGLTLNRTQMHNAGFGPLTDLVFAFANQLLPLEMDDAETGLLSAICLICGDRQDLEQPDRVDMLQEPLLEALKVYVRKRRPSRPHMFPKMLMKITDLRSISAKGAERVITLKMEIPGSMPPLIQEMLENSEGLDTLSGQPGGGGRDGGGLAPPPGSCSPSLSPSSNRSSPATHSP
Chain of human RAR-related Orphan Receptor beta (RORb), RORB (gene 6096) (Q92753 whole entry, looked up, the tested form may be a part): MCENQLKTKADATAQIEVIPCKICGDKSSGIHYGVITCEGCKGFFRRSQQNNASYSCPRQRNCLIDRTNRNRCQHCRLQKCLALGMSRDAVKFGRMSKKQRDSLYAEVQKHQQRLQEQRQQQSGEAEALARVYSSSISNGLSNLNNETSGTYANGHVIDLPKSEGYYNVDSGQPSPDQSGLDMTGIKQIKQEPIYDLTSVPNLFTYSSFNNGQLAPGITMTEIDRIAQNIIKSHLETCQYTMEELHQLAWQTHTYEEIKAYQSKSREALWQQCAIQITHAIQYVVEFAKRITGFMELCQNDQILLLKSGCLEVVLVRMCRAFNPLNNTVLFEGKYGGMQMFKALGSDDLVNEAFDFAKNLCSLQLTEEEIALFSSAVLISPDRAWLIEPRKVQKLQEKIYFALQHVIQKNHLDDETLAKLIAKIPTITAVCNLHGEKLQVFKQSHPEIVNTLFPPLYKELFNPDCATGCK
Chain of Peroxisome proliferator-activated receptor gamma (Homo sapiens) (P37231 whole entry, looked up, the tested form may be a part): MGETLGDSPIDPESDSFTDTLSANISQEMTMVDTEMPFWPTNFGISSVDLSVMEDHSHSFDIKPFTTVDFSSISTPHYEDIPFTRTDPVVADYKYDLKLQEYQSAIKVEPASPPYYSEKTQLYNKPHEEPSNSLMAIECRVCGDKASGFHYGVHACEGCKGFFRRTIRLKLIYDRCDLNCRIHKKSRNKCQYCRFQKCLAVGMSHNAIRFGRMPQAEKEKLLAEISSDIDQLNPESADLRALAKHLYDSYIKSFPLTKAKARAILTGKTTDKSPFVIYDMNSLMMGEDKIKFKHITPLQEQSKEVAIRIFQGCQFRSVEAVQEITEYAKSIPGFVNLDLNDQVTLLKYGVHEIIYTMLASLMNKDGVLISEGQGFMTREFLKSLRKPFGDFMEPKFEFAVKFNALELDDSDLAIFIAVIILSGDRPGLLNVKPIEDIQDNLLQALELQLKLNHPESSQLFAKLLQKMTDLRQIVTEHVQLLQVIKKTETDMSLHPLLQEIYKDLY

As to `CC(C)CC(C)(O)C#CC(C)(O)CC(C)C` (configuration not stated), the compound was called inactive in assay [1], in [2], in assay [3], in assay [4], in assay [5] and in assay [6]. In addition, the result in [7], in assay [8], in assay [9] and in [11] was inactive. Moreover, the AC50 in assay [10] was 11.9 µM (active).
Consider `CC[C@H]1CC[C@H](NCc2cc3c(cc2OC)[C@H]2C[C@H]2C(=O)N3C)[C@H](c2ccccc2)N1`, for which the result in assay [1], in assay [2], in [5], in assay [6], in assay [7] and in assay [13] was inactive. Besides, the result in assay [8], in assay [14], in assay [11] and in assay [15] was inactive. Moreover, the AC50 in assay [12] is 45.2 µM (active); in [4], 100 µM (active); in assay [9], 28.6 µM (active); in assay [10], 3.94 µM (active).
In the case of `CC(C)c1cccc(C(C)C)c1N1C(=O)c2ccc(O)cc2C1=O`, the AC50 was 164 µM (active) in assay [1]; 25.2 µM (active) in assay [2]; 76.2 µM (active) in assay [3]; 166 µM (active) in assay [4]; 19 µM (active) in [6]; 30.8 µM (active) in [7]. Besides, the results for the AC50 in [9] and in assay [10] were 3.32 µM (active) and 0.242 µM (active), respectively. The compound was classed as inactive in assay [12], in [13], in assay [8], in assay [16], in assay [17] and in assay [11].
As to `COc1ccc2sc(C(=O)Nc3nnn[nH]3)c(OC(C)C)c2c1`, the call in [1], in [13], in [10] and in [15] was inactive. Also, the AC50 in assay [2] was 70.2 µM (active); in [3], 155 µM (active); in [4], 71.4 µM (active); in assay [5], 22.5 µM (active); in assay [6] it was 5.51 µM (active); in assay [18] it was 23.7 µM (active). The results for the AC50 in assay [7], in assay [8] and in [9] were 23.3 µM (active), 26.4 µM (active) and 9.42 µM (active), respectively.
`CC(C)=CCCC(C)CCO` (configuration not stated): the result in assay [1], in assay [12], in assay [3], in assay [4], in assay [6] and in assay [18] was inactive. In addition, the outcome in assay [7], in assay [8], in [14], in [9], in assay [10] and in [19] was inactive. Moreover, the AC50 in assay [2] is 134 µM (active).
`Nc1ccc(Nc2ccccc2)cc1`: the outcome in assay [1], in assay [12], in assay [6], in assay [20], in [8] and in assay [14] was inactive. Moreover, the call in assay [10] was inactive. Besides, the AC50 in assay [2] was 47.1 µM (active); in assay [3], 32 µM (active); in assay [7], 3.97 µM (active); in assay [9], 3.97 µM (active).
Take `Cc1c(-c2cccnc2)c2ccccc2n1CCCCC(=O)O`: the compound was classed as inactive in assay [1], in assay [2], in [3], in assay [4], in assay [5] and in assay [6]. For the same compound, the result in [18], in assay [7], in assay [13], in assay [8], in assay [14] and in [16] was inactive. The call in [10], in [11] and in assay [15] was inactive. In addition, the AC50 in [9] was 17.4 µM (active).

These data come from PubChem BioAssay (EPA / NIEHS).
